FBPA Giardia inh: qHTS Assay for Inhibitors of Fructose-1,6-bisphosphate Aldolase from Giardia Lamblia; A8B2U2; purified Giardia FBPA; Potency, µM (titrated, usually from 59.6 µM), inactives show top-dose activity, negative = inhibition, actives largely listed as inhibitors; hit rate 0.71% among 290,000; further: potency means the concentration at half of the fitted maximal effect; on the % scale 0 is the no-effect control and ±100 the full control effect; nearly all actives have a fitted effect of over 55% in size
Target sequence (A8B2U2 whole entry, looked up): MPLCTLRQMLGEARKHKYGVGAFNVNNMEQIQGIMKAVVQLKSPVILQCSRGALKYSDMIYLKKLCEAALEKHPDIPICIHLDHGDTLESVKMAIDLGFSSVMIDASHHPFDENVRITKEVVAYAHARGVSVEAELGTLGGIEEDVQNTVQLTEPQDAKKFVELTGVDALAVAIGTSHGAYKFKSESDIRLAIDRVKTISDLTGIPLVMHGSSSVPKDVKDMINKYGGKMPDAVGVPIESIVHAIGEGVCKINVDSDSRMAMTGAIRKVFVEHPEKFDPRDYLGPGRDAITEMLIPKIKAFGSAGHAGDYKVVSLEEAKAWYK
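40 nM FBPA preincubated 10 min at RT with compound (up to 57.5 uM final), then substrate plus GAPDH/TPI/NAD/arsenate coupling and diaphorase/resazurin added. Fluorescence read after 20 min at RT, 525/598 nm.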
RE007 growth inh: qHTS Assay for Inhibitors of the HIV-1 protein Vpr | AID 651644, 2012 | hit rate 0.21% among 360,000 | Potency, µM (series often up to 92.2 µM), for inactives: top-dose activity change, negative = less growth, actives largely listed as inhibitors | S. pombe RE007 Vpr strain, BacTiter-Glo ATP luminescence, 24 h; active means well fitted falling curve with a large enough effect; inconclusive means small, poorly fitted or top-dose-only effect; inactive means no such curve, though single readings can be large or run the other way; further: potency means the concentration at half of the fitted maximal effect; on the % scale 0 is the no-effect control and ±100 the full control effect; nearly all actives have a fitted effect of over 50% in size
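Fission yeast RE007 carrying one integrated HIV-1 vpr copy, seeded at OD 0.01 in PMG+AL medium with 23 nL pinned compound. Grown 24 h at 30 degrees; viability read by BacTiter-Glo luminescence after 5 min.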
LmPK inh: qHTS Assay for Inhibitors of Leishmania Mexicana Pyruvate Kinase (LmPK) | Potency, µM (doses to about 57.5 µM), for inactives: at the highest dose activity change, negative = inhibition, usual class: inhibitors | purified LmPK, Kinase-Glo ATP luminescence, 1 h | Q27686 | AID 1721, 2009 | hit rate 0.37% among 290,000; further: potency means the concentration at half of the fitted maximal effect; on the % scale 0 is the no-effect control and ±100 the full control effect
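ATP generated from ADP (0.1 mM) and PEP (0.5 mM) by 0.1 nM LmPK over 1 h at room temperature (pH 7.2 imidazole buffer) was detected by coupled luciferase luminescence. Values were normalized to uninhibited and no-enzyme wells.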
TbPYK inhibitor: qHTS of Trypanosoma Brucei Inhibitors; hit rate 0.12% among 410,000; AID 624173, 2012; Potency, µM (highest dose often 76.8 µM), for the others: top-dose activity, negative = inhibition, most hits filed as inhibitors; pyruvate kinase (Trypanosoma brucei), Q57TT1; TbPYK enzyme, Kinase-Glo Plus ATP luminescence, 45 min; further: potency means the concentration at half of the fitted maximal effect; on the % scale 0 is the no-effect control and ±100 the full control effect; nearly all actives have a fitted effect of over 50% in size
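Glycolytic pyruvate kinase of T. brucei was incubated with substrate, test compound and 130 uM ADP for 45 minutes at room temperature. Luminescent Kinase-Glo Plus signal was measured after 10 minutes.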
Shiga inhibitor: A qHTS for Small Molecule Inhibitors of Shiga Toxin; Vero cells, Shiga toxin protein synthesis inhibition reporter; inhibition, % at 38.7 µM; hit rate 9.2% among 290,000; AID 2315, 2010; in the data active means inhibition mostly above about 28%, no sharp cut-off; inactive means mostly below about 43%; further: 0% is about no effect
CHX counter: Cycloheximide Counterscreen for Small Molecule Inhibitors of Shiga Toxin. cell reporter, cycloheximide protein synthesis inhibition counterscreen. max response, %. hit rate 12% among 300,000. AID 2314, 2010; in the data active means max response mostly above about 13%, no sharp cut-off; inactive means mostly below about 14%; further: read at 38.3 µM for the half of the compounds with a filed dose; 0% is about no effect
* = called active by the depositor. The entries come from a sample that favours hits as a whole. Unless noted, the call rests on the fitted dose curve; in most records, active means well fitted curve in the direction sought with a large enough effect; inconclusive means small, poorly fitted or top-dose-only effect, or another doubt; inactive means no such curve, though single readings can be large; an effect the other way counts as inactive or inconclusive.

How did Cc1ccccc1OCC(=O)O/N=C(\N)Cc1cccs1 do in these assays?
FBPA Giardia inh: -2%; RE007 growth inh: inconclusive; LmPK inh: 2%; TbPYK inhibitor: -2%; Shiga inhibitor: -12; CHX counter: 1

Results for c1ccc2c(c1)NC1(CCCCC1)n1c-2nc2ccccc21 ?
FBPA Giardia inh: 0%; RE007 growth inh: -22%; LmPK inh: 3%; TbPYK inhibitor: -1%; Shiga inhibitor: 71; CHX counter: 26*

Results for COc1ccc(/C=C/C(=O)Nc2cccc(C(C)=O)c2)cc1 ?
FBPA Giardia inh: -19%; RE007 growth inh: 2%; LmPK inh: 0%; TbPYK inhibitor: 1%; Shiga inhibitor: 68*; CHX counter: 60*

How did CCOC(=O)c1c(NC(=O)c2cc(-c3ccccc3OC)on2)sc(C)c1C do in these assays?
TbPYK inhibitor: -2%

How did O=C(CSc1nnc(-c2ccc(C(F)(F)F)cn2)o1)Nc1cccc(Cl)c1 do in these assays?
FBPA Giardia inh: -3%; RE007 growth inh: 10%; LmPK inh: 2%; TbPYK inhibitor: -5%; Shiga inhibitor: 56; CHX counter: 17*

What do the screens show for `Cc1c(C(=O)Nc2cccc(C(F)(F)F)c2)oc2ccc(S(=O)(=O)N(C)C3CCCCC3)cc12`?
TbPYK inhibitor: -14%

How did Cc1ccc(C(=O)Nc2ccc(-c3nc4ccccc4o3)cc2)cc1Cl do in these assays?
TbPYK inhibitor: -1%

Results for Cc1coc2cc3oc(=O)c(CC(=O)NCCc4ccccc4)c(C)c3cc12 ?
TbPYK inhibitor: 4%

What do the screens show for `CCN(CC)c1ccc(NC(=O)CCCN2C(=O)C(c3ccccc3)Oc3cccnc32)c(C)c1` (stereo not given)?
TbPYK inhibitor: -8%

How did C/C(=N\NC(=O)c1ccc(Cl)cc1)c1cccc(NC(=O)C(C)C)c1 do in these assays?
FBPA Giardia inh: 3%; RE007 growth inh: -27%; LmPK inh: 0%; TbPYK inhibitor: 13%; Shiga inhibitor: 24; CHX counter: 17*

What do the screens show for `c1ccc2c(CN3CCCCCC3)c[nH]c2c1`?
FBPA Giardia inh: 0%; RE007 growth inh: 1%; LmPK inh: -2%; TbPYK inhibitor: 2%; Shiga inhibitor: 73*; CHX counter: 39*

What do the screens show for `CCN1C(=O)c2ccc(C(=O)Nc3cccc(C(=O)O)c3)cc2C1=O`?
FBPA Giardia inh: 13%; RE007 growth inh: inconclusive; LmPK inh: -9%; TbPYK inhibitor: -9%; Shiga inhibitor: 48*; CHX counter: 20*

Results for Cc1ccc(CN2C(=O)c3ccccc3CC2(C)C(=O)NC2CCCCC2)cc1 (stereo not given) ?
TbPYK inhibitor: -1%

Results for CC(=O)Nc1ccc(C(=O)CSc2ncn(-c3ccccc3)n2)cc1 ?
FBPA Giardia inh: -3%; RE007 growth inh: 1%; LmPK inh: 3%; TbPYK inhibitor: -8%; Shiga inhibitor: 8; CHX counter: 23*

How did CCN(CC)c1ccc2c(C)c(-c3ccc(N)cc3)c(=O)oc2c1 do in these assays?
FBPA Giardia inh: -4%; RE007 growth inh: 64%; LmPK inh: 0%; TbPYK inhibitor: 14%; Shiga inhibitor: 34*; CHX counter: 27*

Results for CCCn1c(-c2ccc(F)cc2)nc2c(NCCN3CCCCC3)nc(C)nc21 ?
FBPA Giardia inh: 2%

Results for CCN(Cc1cnn(C)c1)C(=O)c1cc(COc2cc(C)c(Cl)c(C)c2)on1 ?
FBPA Giardia inh: -5%; RE007 growth inh: 20%; LmPK inh: -4%; TbPYK inhibitor: -2%; Shiga inhibitor: 22; CHX counter: 24*

Results for COc1ccc(Cl)cc1/C=C/c1ccc2cccc(O)c2n1 ?
FBPA Giardia inh: 22%; RE007 growth inh: 1%; LmPK inh: 1%; TbPYK inhibitor: -1%; Shiga inhibitor: 73*; CHX counter: 46*

Results for Cc1cccc(-n2c(SCc3cc(=O)n4ccsc4n3)nc3ccccc32)c1 ?
FBPA Giardia inh: inconclusive; RE007 growth inh: 7%; LmPK inh: -6%; TbPYK inhibitor: inconclusive; Shiga inhibitor: 23; CHX counter: 20*

How did O=C(COC(=O)c1n[nH]c2ccccc12)NCCc1ccccc1 do in these assays?
RE007 growth inh: -1%; TbPYK inhibitor: 1%

What do the screens show for `COc1ccccc1C(=O)N/N=C(\C)CC(=O)Nc1ccc(Nc2ccccc2)cc1`?
RE007 growth inh: -13%; LmPK inh: 0%; TbPYK inhibitor: -7%; Shiga inhibitor: 25; CHX counter: 12

What do the screens show for `COc1ccc(C2=NO[C@@](CC(=O)O)(C(=O)Nc3ccc4c(c3)OCCO4)C2)cc1`?
FBPA Giardia inh: -24%; RE007 growth inh: -9%; LmPK inh: 0%; TbPYK inhibitor: -5%; Shiga inhibitor: 62*; CHX counter: 30*

What do the screens show for `CC1OC(OCC2OC(Oc3cc(O)c4c(c3)OC(c3ccc(O)cc3)CC4=O)C(O)C(O)C2O)C(O)C(O)C1O` (stereo not given)?
FBPA Giardia inh: 0%; Shiga inhibitor: 14; CHX counter: -7

How did CCCCCn1nc(C)c(/C=N/NC(=O)c2ccoc2C)c1C do in these assays?
FBPA Giardia inh: 3%; RE007 growth inh: -7%; LmPK inh: inconclusive; TbPYK inhibitor: -7%; Shiga inhibitor: 68*; CHX counter: 40*

How did O=C(COC(=O)c1n[nH]c2ccccc12)Nc1ccc(S(=O)(=O)N2CCCC2)cc1 do in these assays?
FBPA Giardia inh: 8%; RE007 growth inh: 1%; LmPK inh: 4%; TbPYK inhibitor: 3%; Shiga inhibitor: -6; CHX counter: -3

Results for O=C(Cn1cc2c(n1)CCCCC2)Nc1ccccc1Cl ?
FBPA Giardia inh: 1%; RE007 growth inh: -7%; LmPK inh: -3%; TbPYK inhibitor: -15%; Shiga inhibitor: 21; CHX counter: 12*

How did Cc1cccc(Cn2cnc3c(oc4ccccc43)c2=O)c1 do in these assays?
TbPYK inhibitor: 3%

What do the screens show for `CCC(=O)c1ccc(-c2ccccc2)cc1`?
FBPA Giardia inh: -3%; RE007 growth inh: -2%; LmPK inh: -6%; TbPYK inhibitor: -16%; Shiga inhibitor: 34; CHX counter: 29*

Assay outcomes as filed in PubChem BioAssay.
